Measurements as given in PubChem BioAssay AID2384 (Southern Research Specialized Biocontainment Screening …, 2010).
Among all 2,300 compounds or so, about 1,100 (48%) were called active. No rule for the calls is given here. So high a share suggests a set chosen from earlier hits. This is one part of the list. Measured potencies and affinities stand elsewhere.

assay: inhibitors in S. typhi counter-screen strain, dose response, counter-screen for PhoP regulon inhibitor project, fluorescence, 4 h (AID 2384); details: S. typhi GFP reporter counter-screen; series mostly up to 150 µM

| SMILES | inhibition |
| --- | --- |
| O=C(c1cc2c(s1)-c1ccccc1OC2)N1CCc2ccccc2C1 | inactive |
| Nc1c(-c2ccccc2)sc2ccc3ccccc3[n+]12 | inactive |
| CN(Cc1ccccc1)S(=O)(=O)c1csc(C(N)=O)c1 | inactive |
| Cc1cccc(NC(=O)c2ccccc2Br)n1 | inactive |
| Cc1ccc(C(C)C)c(OCCNC(=O)c2ccccc2O)c1 | inactive |
| CN1C(=O)c2ccc(NC(=O)C3CCCCC3)cc2C1=O | inactive |
| CC(=O)c1c(C)[nH]c(C(=O)OCC(=O)NCC(C)C)c1C | inactive |
| O=C(O)CCSCc1ccccc1F | inactive |
| Cc1ccc(NC(=S)NCc2cccs2)cc1 | inactive |
| O=C(NCCc1ccncc1)Nc1ccc(Cl)c(Cl)c1 | inactive |
| Cc1cc2cc(CNC(=O)C(C)Oc3ccccc3)ccc2n1C (stereo unspecified) | inactive |
| COC(=O)c1cccc(C(=O)N2CCCC(CCC(=O)N(C)CCc3ccccn3)C2)c1 (stereo unspecified) | inactive |
| Fc1ccc(NC(=S)NCc2ccccc2Cl)cc1 | inactive |
| COc1ccccc1CNC(=O)COC(=O)CCC(=O)c1cccs1 | inactive |
| COc1cccc(CNc2nn[nH]n2)c1OC | inactive |
| Cc1cc(=O)oc2cc(OCC(=O)NC3CCCC3)ccc12 | inactive |
| CSc1cccc(NC(=O)/C=C/c2ccco2)c1 | inactive |
| COc1cccc(C(=O)Nc2cccc(SC)c2)c1 | inactive |
| CC(C)CCNC(=O)c1cc2c(s1)-c1ccccc1S(=O)(=O)C2 | inactive |
| COC(=O)c1ccc(CSc2nc3ccccc3c(=O)n2-c2ccc(OC)c(OC)c2)o1 | inactive |
| Cc1[nH]nc2c1C1(CCC3(CC1)OCCO3)C(C#N)=C(N)O2 | inactive |
| Cc1ccsc1/C=N\NC(=O)c1ccc2c(c1)OCO2 | 29.4% [at 18.8 µM] (inactive) |
| Cc1ccc2cc(-c3noc(C4CCCO4)n3)c(=O)[nH]c2c1 (stereo unspecified) | inactive |
| Cc1[nH]c(=O)[nH]c(=O)c1S(=O)(=O)N1CCCC(C(=O)NCc2ccc3c(c2)OCO3)C1 (stereo unspecified) | inactive |
| CCc1cccc2c(C=C(C#N)C#N)cn(CC(=O)N3CCCCCC3)c12 | inactive |
| N#Cc1c(/N=C/c2cccs2)sc2c1CCCCC2 | inactive |

| SMILES | inhibition |
| --- | --- |
| Cc1nc(NC2=NCN(CCCN3CCOCC3)CN2)nc2c(C)cccc12 | inactive |
| COc1cccc(NC(=O)CN(C)C(C)C(=O)Nc2ccc(S(=O)(=O)N3CCOCC3)cc2)c1 (stereo unspecified) | inactive |
| COc1cccc(CNC(=O)C2CCN(S(=O)(=O)c3ccc(C)cc3)CC2)c1 | inactive |
| Nc1nc(SCC(=O)Nc2ccc3c(c2)CCC3)n[nH]1 | inactive |
| CC(C)Cc1c(O)nc(SCC(=O)Nc2ccc3c(c2)CCC3)[nH]c1=O | inactive |
| CC(=O)c1ccc(NC(=S)NC(NC(=O)c2ccco2)C(Cl)(Cl)Cl)cc1 (stereo unspecified) | inactive |
| Cc1nn(-c2nc3ccccc3[nH]2)c(N)c1-c1ccccc1 | inactive |
| CC(C)SCc1nc2ccccc2[nH]1 | inactive |
| N#CC(C(=O)C12CC3CC(CC(C3)C1)C2)c1nc2ccccc2[nH]1 (stereo unspecified) | inactive |
| COc1cccc(CNS(=O)(=O)c2ccc3c(c2)NC(=O)CS3)c1 | inactive |
| O=C(O)CC12CC3CC(C1)CC(n1ncc(NCC4CCCO4)c(Cl)c1=O)(C3)C2 (stereo unspecified) | inactive |
| Cc1ccc(NC2=C(Cl)C(=O)OC2OC(=O)c2ccco2)c(C)c1 (stereo unspecified) | inactive |
| CN(C)C(CNc1ccc([N+](=O)[O-])cc1C#N)c1ccccc1 (stereo unspecified) | inactive |
| O=C(NCc1nc2ccccc2[nH]1)c1ccc([N+](=O)[O-])cc1 | inactive |
| COc1ccc(C2=NN3C(C2)c2ccccc2OC3c2cccs2)cc1 (stereo unspecified) | inactive |
| CCS(=O)(=O)N1CCN(C2CCC(c3ccccc3)CC2)CC1 (stereo unspecified) | inactive |
| CNS(=O)(=O)c1cc(OC)ccc1OC | inactive |
| NC(=O)c1cc(C(=O)c2cccc(Cl)c2Cl)c[nH]1 | inactive |
| CCOC(=O)COn1c(=O)c(-c2cccs2)[n+]([O-])c2ccccc21 | inactive |
| CCOc1ccc(N2C(=O)S/C(=C\c3ccc(O)c(OC)c3)C2=O)cc1 | inactive |
| c1ccn(-c2ccc(-c3ccn[nH]3)cc2)c1 | inactive |
| CC(=O)Nc1nc(C)c(-c2csc(Nc3ccc(O)cc3)n2)s1 | inactive |
| Cc1cc(C)c[n+](CC(=O)c2ccc(NC(=O)c3ccccc3)cc2)c1 | inactive |
| CC(C)(C)n1nc2c(c1NC(=O)c1ccccc1)CS(=O)(=O)C2 | inactive |
| Cc1cc(NS(=O)(=O)c2ccc(Nc3nc(-c4sc(NC(=O)c5ccccc5)nc4C)cs3)cc2)no1 | inactive |
| COC(=O)Cn1c(=O)c(C)nc2ccccc21 | inactive |

| SMILES | inhibition |
| --- | --- |
| Clc1ccc(Cn2cc(Br)cn2)cc1Cl | inactive |
| COCCn1nnnc1C(c1cccc(OC)c1OC)N1CCN(C2CCCCC2)CC1 (stereo unspecified) | inactive |
| COc1cc2[nH]c(=O)n(Cc3ccc(C(=O)N4CCC(N5CCCCC5)CC4)cc3)c(=O)c2cc1OC | inactive |
| O=C1c2cccnc2C(=O)N1c1ccccc1-c1ccccc1 | inactive |
| CC(C)(C)n1nc2c(c1NC(=O)c1cccs1)CS(=O)C2 (stereo unspecified) | inactive |
| O=C(c1cccs1)N1CCN(S(=O)(=O)c2ccccc2)CC1 | inactive |
| CC(C)(C)c1ccc(C(=O)NNC(=O)Cc2ccccc2)cc1 | inactive |
| CCc1ccccc1NC(=S)N(Cc1cccc(C)c1)c1cccnc1 | inactive |
| N=c1sc2c(n1Cc1ccccc1)CCCC2 | inactive |
| N#Cc1c(-c2ccccc2)ccn(Cc2cccc(Cl)c2)c1=O | inactive |
| Nc1nc2n(n1)C(c1ccco1)CC(c1ccc(Cl)c(Cl)c1)N2 (stereo unspecified) | inactive |
| Cc1ccc2nc3c(c(N)c2c1)CCN3C | inactive |
| O=C(CSc1nnnn1C1CCCCC1)N1CCCC1 | inactive |
| Cc1cc(C)nc(NS(=O)(=O)c2ccc(N3C(=O)C4CC=C(Cl)CC4C3=O)cc2)n1 (stereo unspecified) | inactive |
| Fc1cccc(NC(=S)NCc2ccc(Cl)cc2)c1 | inactive |
| CCOc1ccccc1NC(=O)Nc1ccncc1 | inactive |
| Cc1ccc(NC(=O)C(=O)NCc2ccncc2)cc1 | inactive |
| COC(=O)Cc1ccc(NC(=S)NCc2ccc(Cl)cc2)cc1 | inactive |
| O=S(=O)(Nc1ncccn1)c1ccc(NC(=S)Nc2ccc(Cl)cc2)cc1 | inactive |
| CCNC(=S)Nc1cccc(S(=O)(=O)Nc2ccccc2OC)c1 | inactive |
| Cc1ccc(S(=O)(=O)N(Cc2n[nH]c(=S)n2-c2ccccc2)c2ccccc2)cc1 | inactive |
| CCN(C1CCCCC1)S(=O)(=O)c1ccc(OC)c(C)c1 | inactive |
| Cc1cnc(C(=O)Nc2nnc(C)s2)cn1 | inactive |
| O=C(O)C1Cc2ccccc2CN1S(=O)(=O)c1ccc2ccccc2c1 (stereo unspecified) | inactive |
| CN1CCCN(S(=O)(=O)c2ccc3c(c2)OCCO3)CC1 | inactive |
| O=S(=O)(Nc1cccc(-c2cn3c(n2)SCC3)c1)c1ccc(F)cc1F | inactive |

| SMILES | inhibition |
| --- | --- |
| COc1ccc(NC(=O)N(CCc2ccccc2)Cc2cc3c(C)cc(C)cc3[nH]c2=O)cc1 | inactive |
| CCC(CC)C(=O)NCCc1cc2ccc(C)cc2[nH]c1=O | inactive |
| COc1ccc(Cl)cc1-c1n[nH]c(=S)o1 | inactive |
| CC1CC1C(=O)Nc1nc2ccc(S(C)(=O)=O)cc2s1 (stereo unspecified) | inactive |
| Cc1ccc(N2C(=O)[C@@H]3[C@H](C2=O)[C@H]2C=CC=NN2[C@@H]3C(=O)Nc2ccc(Cl)cc2)cc1 | inactive |
| COc1ccccc1CNC(=O)Cn1c(=O)oc2cc(S(=O)(=O)N3CCCC3)ccc21 | inactive |
| COc1cccc(NC(=O)COC(=O)Cc2ccccc2[N+](=O)[O-])c1 | inactive |
| Cc1ccc(NC(=O)c2sccc2C)cc1[N+](=O)[O-] | inactive |
| O=C(Nc1ccc(Cl)cc1)c1cccs1 | inactive |
| O=C(N/N=C/c1cccc(OCc2ccccc2)c1)c1cccs1 | inactive |
| Cc1ccc(NC2OC(CO)C(O)C(O)C2O)cc1 (stereo unspecified) | inactive |
| O=C1CC(NC(=O)C(F)(F)F)=NN1c1ccccc1 | inactive |
| Cc1nc2ccc(NC(=O)C(F)(F)F)cc2o1 | inactive |
| NS(=O)(=O)c1cc2c(cc1Cl)NC(Cc1ccccc1)NS2(=O)=O (stereo unspecified) | inactive |
| CCOc1cc(S(=O)(=O)N2CCN(CC)CC2)ccc1Cl | inactive |
| c1ccc2cc(CSCc3nc4ccccc4[nH]3)ccc2c1 | inactive |
| CCOC(=O)C1CCN(C(=O)CCc2nc3ccccc3[nH]2)CC1 | inactive |
| C#CCOCCOCCOCCNc1nc(N2CCN(C(=O)CCCCCCCCCCNC(=O)[C@H]([C@@H](C)CC)n3cc(CCCCN=C(N)N)nn3)CC2)nc(N2CCN(C(=O)CCCCCCCCCCNC(=O)[C@@H]([C@H](C)O)n3cc(C)nn3)CC2)n1 | inactive |
| C#CCOCCOCCOCCNc1nc(N2CCN(C(=O)CCCCCCCCCCNC(=O)[C@@H](CCSC)n3cc(CCO)nn3)CC2)nc(N2CCN(C(=O)CCCCCCCCCCNC(=O)[C@H]([C@@H](C)CC)n3cc(CCCCCN)nn3)CC2)n1 | inactive |
| c1cc2c(cc1Oc1nc(N3CCOCC3)nc(N3CCOCC3)n1)OCO2 | inactive |
| COc1cc(CNC(=O)CCC(=O)N2C[C@H]3C[C@H](C2)c2cccc(=O)n2C3)cc(OC)c1OC | inactive |
| CC1(C)Cc2c(sc(NC(=O)COc3ccc(Cl)cc3)c2C(N)=O)C(C)(C)N1 | inactive |
| CCC(=O)N(Cc1cc2cc(OC)ccc2[nH]c1=O)c1ccc(C)cc1C | inactive |
